MgrA DNA FP: alters Staphylococcus aureus MgrA binding to DNA | hit rate 0.13% among 84,000 | fluorescence polarization | AID 602314 | inhibition, % (concentration not given with the values); in the data active = inhibition above about 30%, passing the limit was not always enough;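 note: higher means less MgrA bound to DNA so lower polarization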
Hits are given with their value. Only a selection was taken, and hits are over-represented in it overall.

What do the screens show for `Nc1ccc(Cl)cc1C(=O)NCCc1ccc(Cl)cc1`?
MgrA DNA FP: inactive

What do the screens show for `NC(CO)C(=O)N/N=C/c1ccc(O)c(O)c1O` (stereo unspecified)?
MgrA DNA FP: 62.4

What do the screens show for `CCc1ccc2c(c1)c1nnc(SCC(=O)c3ccc(OC)cc3)nc1n2C`?
MgrA DNA FP: inactive

How did N#CCS(=O)(=O)Cc1ccco1 do in these assays?
MgrA DNA FP: inactive

Results for O=C1c2ccccc2C(=O)c2c1cccc2-c1cccc2c1C(=O)c1ccccc1C2=O ?
MgrA DNA FP: inactive

Results for Cc1ccc(-c2nnn(CC(=O)N(c3ccccc3)C(C(=O)NCc3ccccc3)c3ccncc3)n2)o1 (stereo unspecified) ?
MgrA DNA FP: inactive

How did CC12CCCC(C(=O)O)(CCC1)C2 do in these assays?
MgrA DNA FP: inactive

What do the screens show for `COC(=O)c1ccsc1N`?
MgrA DNA FP: 70.7

How did CCOC(=O)c1cnn(C(=O)c2c(C)nc3ccccn23)c1N do in these assays?
MgrA DNA FP: inactive

How did CN(C)c1ccc2c3c(cccc13)C(=O)N(c1nc3ccccc3[nH]1)C2=O do in these assays?
MgrA DNA FP: inactive

How did COC(=O)c1cccc2c1C(=O)c1ccccc1-2 do in these assays?
MgrA DNA FP: inactive

Results for COC(=O)N1c2ccccc2C=CC1C#N (stereo unspecified) ?
MgrA DNA FP: inactive

Results for CC(C)(C)C(=O)C1C2C3COC(O3)C(=O)C2C2C=Cc3ccccc3N21 (stereo unspecified) ?
MgrA DNA FP: 41.5

What do the screens show for `CC(=O)NN1C(=O)c2cccc3c(N(C)C)ccc(c23)C1=O`?
MgrA DNA FP: 61

Results for Cc1c(=O)n(OCc2ccc(Cl)cc2)c2ccccc2[n+]1[O-] ?
MgrA DNA FP: inactive

What do the screens show for `CCCNC(=O)Nc1ccc(I)cn1`?
MgrA DNA FP: inactive

Results for CC[n+]1ccc(C)c2ccccc21 ?
MgrA DNA FP: inactive

How did O=C(CSc1nc2ccccc2n1-c1ccccc1)N1CCOCC1 do in these assays?
MgrA DNA FP: inactive

Results for CC(C)c1cc2cc(/C=C/C(=O)O)c(O)cc2o1 ?
MgrA DNA FP: 60.4

How did CN1C(=O)/C(=c2/[nH][nH]c(=O)/c2=C\C=C\c2ccccc2)C(=O)c2ccccc21 do in these assays?
MgrA DNA FP: 56

Results for C=C(C)C1Cc2cc3ccc(=O)oc3cc2O1 (stereo unspecified) ?
MgrA DNA FP: inactive

What do the screens show for `O=C1NC(=S)N/C1=C\c1cccc(OCc2ccc(F)cc2)c1`?
MgrA DNA FP: inactive

What do the screens show for `Cc1ccc(C(F)(F)C(F)(F)c2ccccc2-c2nn[nH]n2)cc1`?
MgrA DNA FP: inactive

How did N#Cc1c(=O)n(O)c2ccccc2[n+]1[O-] do in these assays?
MgrA DNA FP: 48.6

How did CCOc1cc(/C=C/c2ccccc2OC)cc(=O)c2c(C)oc(C)c12 do in these assays?
MgrA DNA FP: inactive

Results for COc1ccc2ncc(S(=O)(=O)c3ccc(Cl)cc3)c(N3CCCCC3C)c2c1 (stereo unspecified) ?
MgrA DNA FP: inactive

How did Nc1cc[n+](CC(O)CO)cc1 (stereo unspecified) do in these assays?
MgrA DNA FP: 56

How did CCOc1cccc(=O)c2c(C)n(-c3ccc(OC)cc3)c(C)c12 do in these assays?
MgrA DNA FP: inactive

How did CC(C)(C)N1CC(CO)OC1c1ccccc1 (stereo unspecified) do in these assays?
MgrA DNA FP: inactive

Results for O=C1COc2ccc(C(=O)CSc3nnc(-c4ccoc4)c(-c4ccoc4)n3)cc2N1 ?
MgrA DNA FP: inactive

How did O=C(OC(C(=O)c1ccccc1)c1ccccc1)c1cccnc1Cl (stereo unspecified) do in these assays?
MgrA DNA FP: inactive

How did Cc1cccc(OC(C)c2nc3ccccc3[nH]2)c1 (stereo unspecified) do in these assays?
MgrA DNA FP: inactive

Results for Cc1cc(-c2ccccc2N)nc2ccccc12 ?
MgrA DNA FP: inactive

How did O=C(COC(=O)C1CC2C=CC1C2)Nc1ncc(Cl)cc1Cl (stereo unspecified) do in these assays?
MgrA DNA FP: inactive

How did N#Cc1c(C(F)(F)F)cc(-c2cccs2)[nH]c1=O do in these assays?
MgrA DNA FP: inactive

How did CCOc1ccc(-c2cc(OC)c3c(C)oc(C)c3c(=O)c2)cc1 do in these assays?
MgrA DNA FP: inactive

Results for O=C(Nc1ccc(-c2nnc(-c3ccccc3)o2)cc1)C1CCCC1 ?
MgrA DNA FP: inactive

Results for COc1ccc(-c2cc(=NCCc3ccccc3)c3cc(C)ccc3o2)cc1 ?
MgrA DNA FP: inactive

How did O=C(O)c1cc2c3c(c1)C1C=CCC1C(c1ccc(F)cc1)N3CC1CC=CC21 (stereo unspecified) do in these assays?
MgrA DNA FP: inactive

Results for O=C(NCc1ccco1)C(c1ccccc1)N(Cc1ccco1)C(=O)Cn1nnc2ccccc21 (stereo unspecified) ?
MgrA DNA FP: inactive

What do the screens show for `N#Cc1c(F)cccc1N1CCCC1`?
MgrA DNA FP: inactive

Results for O=C(COc1ccccc1)ON1C(=O)CCC1=O ?
MgrA DNA FP: inactive

What do the screens show for `CN1C(=O)/C(=C\C(=O)c2cccs2)c2ccccc21`?
MgrA DNA FP: inactive

What do the screens show for `Oc1cccc2ccc(N3CCOCCOCCN(c4ccc5cccc(O)c5n4)CCOCCOCC3)nc12`?
MgrA DNA FP: inactive

How did COC(=O)c1ccc(C2c3c(oc4ccc(F)cc4c3=O)C(=O)N2CCCN(C)C)cc1 (stereo unspecified) do in these assays?
MgrA DNA FP: inactive

What do the screens show for `O=C(O)c1cccc(-c2ccc(/C=c3/sc4nc5ccccc5n4c3=O)o2)c1`?
MgrA DNA FP: 43.8

What do the screens show for `O=C(O)c1ccc(N/C=C/C(=O)c2ccco2)cc1`?
MgrA DNA FP: inactive

Results for Cc1ccc(S(=O)(=O)/C(C#N)=C/C2=Cc3ccccc3OC2)cc1 ?
MgrA DNA FP: 62

How did Cc1ccc(N=C2NC(=O)C(Cc3ccc(Cl)cc3)S2)cc1 (stereo unspecified) do in these assays?
MgrA DNA FP: inactive

Results for O=C(/C=C/c1ccco1)Nc1cccc(NC(=O)/C=C/c2ccco2)n1 ?
MgrA DNA FP: inactive

Results for CCCCCCCCCCCCC1CCCC/C1=N/O (stereo unspecified) ?
MgrA DNA FP: inactive

Results for O=c1c(-c2ccc(Oc3ccccc3)cc2)[n+]([O-])c2ccccc2n1O ?
MgrA DNA FP: inactive

What do the screens show for `O=C1OC(c2ccccc2)OC(=O)C1=Cc1cccc(OCc2ccccc2)c1` (stereo unspecified)?
MgrA DNA FP: 56

What do the screens show for `CCn1c(SCC(=O)c2ccccc2)nnc1-c1ccco1`?
MgrA DNA FP: inactive

What do the screens show for `CSc1nnc(CNC(=O)c2ccc(C(C)C)cc2)n1C(C)C`?
MgrA DNA FP: inactive

Results for CCOc1cccc(=[O+]CC)c2c(C)oc(C)c12 ?
MgrA DNA FP: 63

Results for CCS(=O)(=O)Nc1ccc(C2=NN(S(=O)(=O)c3ccccc3)C(c3ccccc3)C2)cc1 (stereo unspecified) ?
MgrA DNA FP: inactive

How did CC(=O)Nc1cccc(OC(C)C)c1 do in these assays?
MgrA DNA FP: inactive

How did COc1cccc(N2C(=O)/C(=C/C=C/c3ccco3)C(=O)NC2=S)c1 do in these assays?
MgrA DNA FP: 86

Results for Cc1ccc(S(=O)(=O)NN2C(=O)c3ccccc3NC2c2cc(Cl)cc(Cl)c2O)cc1 (stereo unspecified) ?
MgrA DNA FP: inactive

How did O=C1NC(=O)N(C2CCCCC2)C(=O)/C1=C\C=C\c1ccco1 do in these assays?
MgrA DNA FP: inactive

What do the screens show for `O=S(=O)(NCCCNS(=O)(=O)c1cc(Cl)sc1Cl)c1cc(Cl)sc1Cl`?
MgrA DNA FP: inactive

Results for CN(C(=O)c1ccccc1NS(=O)(=O)c1ccc(F)cc1)C1CCCCC1 ?
MgrA DNA FP: inactive

From PubChem BioAssay
